Rows were chosen to be rich in hits. Some 3.5% of all compounds tested hit in one or more screens of this group.
FBW7 act = FBW7 E3 ligase activators, primary screen, biochemical, AlphaScreen, human | F-box/WD repeat-containing protein 7 (Homo sapiens), Q969H0 | AlphaScreen FBW7–phospho-cyclin E peptide binding, activator screen | normalized activity (activation), % at 26.1 µM | 0.13% of 650,000 active | AID 1259310, 2017; in the data active = normalized activity above about 1.9%;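 also: purified mutant Fbw7 with reduced substrate affinity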
MITF primary = MITF inhibitors, primary screen, biochemical, AlphaScreen, human. AlphaScreen MITF homodimerization, bead proximity signal. inhibition, % at 2.6 µM. Microphthalmia-associated transcription factor (Homo sapiens), O75030. 0.91% of 650,000 active; in the data active = inhibition above about 50%
Target sequence (O75030 whole entry, looked up): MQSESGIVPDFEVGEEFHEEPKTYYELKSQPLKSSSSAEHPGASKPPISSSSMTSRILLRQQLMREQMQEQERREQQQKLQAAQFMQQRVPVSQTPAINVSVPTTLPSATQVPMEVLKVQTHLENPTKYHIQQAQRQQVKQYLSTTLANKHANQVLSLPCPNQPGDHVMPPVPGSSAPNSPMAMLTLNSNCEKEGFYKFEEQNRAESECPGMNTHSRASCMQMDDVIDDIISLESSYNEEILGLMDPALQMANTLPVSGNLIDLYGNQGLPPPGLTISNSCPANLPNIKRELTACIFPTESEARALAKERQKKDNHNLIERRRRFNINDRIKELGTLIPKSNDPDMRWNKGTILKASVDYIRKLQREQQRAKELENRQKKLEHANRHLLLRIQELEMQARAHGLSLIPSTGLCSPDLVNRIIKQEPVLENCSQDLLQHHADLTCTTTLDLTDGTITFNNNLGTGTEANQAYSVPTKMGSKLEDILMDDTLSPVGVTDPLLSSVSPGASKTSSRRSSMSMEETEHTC
TEAD-YAP block = TEAD-YAP interaction inhibition, primary screen, TEAD-YAP interaction inhibitor project, luminescence, HEK-TIYL cells | TEAD-Gal4/YAP UAS-luciferase luminescence | inhibition, % at 9.12 µM | 1.4% of 640,000 active; in the data active = inhibition above about 32%
GPR151 activ = activators of human GPR151, primary screen, cell-based, PathHunter beta-arrestin, luminescence; G-protein coupled receptor 151 (Homo sapiens), Q8TDV0; PathHunter beta-arrestin GPR151 cells; activation, % at 11.2 µM; 1% of 650,000 active; AID 1508602, 2020; in the data active = activation above about 4.9%
Large screens that a line does not name were inactive.

Cc1ccc(C(=O)Nc2nc3ccc(S(C)(=O)=O)cc3s2)cc1	none
CCOC(=O)c1sc(NC(=O)c2cccc3ccccc23)nc1C	TEAD-YAP block 42
COc1cc(NC(=O)c2cccc(-n3cc(Nc4nc5ccccc5[nH]4)cn3)c2)cc(OC)c1OC	TEAD-YAP block 34
O=C(Nc1ccc2c(c1)CN(C1CCOCC1)CC2)C1(c2ccccc2)CC1	none
Cc1nc2sccn2c1CN1CCCC(N(C)CCc2ccccc2)C1 (stereo unspecified)	TEAD-YAP block 43.4
CCc1ccc2nc(N3CCC(C(=O)N4CCCC4)CC3)sc2c1	TEAD-YAP block 48
COc1ccccc1/C=C(\C(=O)O)c1ccc(S(=O)(=O)N2CCCCC2)s1	none
c1ccc2c(-c3cc(NC4CC4)ncn3)csc2c1	TEAD-YAP block 35
COc1ccc(S(=O)(=O)N(CC(=O)NCCc2ccc(OC)c(OC)c2)c2ccc(C)cc2)cc1	TEAD-YAP block 36
COc1ccc(C)cc1-n1c(C)cc(/C=C2/C(=N)N3C=CSC3=NC2=O)c1C	TEAD-YAP block 51
O=C(N/N=C/c1ccccc1F)/C(=C/c1ccccc1O)NC(=O)c1ccccc1	TEAD-YAP block 89
N[C@H](Cc1ccc(F)cc1)c1nc2ccc(-c3cn[nH]c3)cc2c(=O)[nH]1	TEAD-YAP block 81.0
COC(=O)c1ccc(C2Oc3c(OC)cccc3C3CC(c4ccc(OC)cc4)=NN32)cc1 (stereo unspecified)	none
Cc1sc(NC(=O)c2ccc(F)cc2)nc1-c1ccc(Br)cc1	none
CC(C)(C)C1CCc2c(sc(NC(=O)c3ccccc3F)c2C(=O)O)C1 (stereo unspecified)	TEAD-YAP block 43
O=C(N1CCN(c2ccccn2)CC1)N1c2ccccc2Sc2ccccc21	TEAD-YAP block 51.1
Cc1cc(NC(=O)CSc2nc(Nc3ccc4c(c3)OCO4)c3ccccc3n2)n[nH]1	TEAD-YAP block 50
O=c1oc2ccccc2cc1-c1csc(-c2ccc(Cl)cc2)n1	none
CC(C)(C)C(=O)Nc1ccc(-c2nc3ncccc3o2)cc1	TEAD-YAP block 60
CCOC(=O)c1c(NC(=O)/C=C/c2cccs2)sc2c1CCC2	none
Cn1c(=O)n(Cc2cccc(C(F)(F)F)c2)c(=O)c2c1ncn2Cc1ccccc1	none
NC(=O)c1ccccc1NC(=O)Cc1cccs1	none
CCn1nc(C)cc1C(=O)N(CC1CCCO1)c1nc2cc(C)cc(C)c2s1 (stereo unspecified)	TEAD-YAP block 41.1
Cc1cccn2c(=O)c3cc(C(=O)NCc4cccnc4)c(=N)n(Cc4ccco4)c3nc12	none
O=C1N/C(=N\N=C/c2ccc3c(c2)OCO3)S/C1=C/c1ccc(O)cc1	TEAD-YAP block 49
CCOc1ccc(-n2c(=S)sc3c(=O)n(-c4ccccc4)c(SCc4nc5ccccc5[nH]4)nc32)cc1	none
O=c1cc(Nc2ccc3c(c2)OCCO3)[nH]c(=O)n1C1CCCCC1	TEAD-YAP block 58
CCC(C)NS(=O)(=O)c1ccc(Cc2ccc(S(=O)(=O)NC(C)CC)cc2)cc1 (stereo unspecified)	TEAD-YAP block 33.7
CCOC(=O)N1CCN(C(=O)CNS(=O)(=O)c2ccc(Br)cc2)CC1	none
Nc1ccc(C(=O)N/N=C2\CCSc3ccc(F)cc32)cc1	none
COC(=O)c1ccc(C(=O)N=c2sc3cccc(OC)c3n2C)cc1	none
CN(C)c1ccc(/C=C(\C#N)c2nc3ccccc3s2)o1	TEAD-YAP block 53
COc1ccc2nc3c(cc2c1)c(N)nn3C(=O)c1cc(OC)c(OC)c(OC)c1	TEAD-YAP block 62
COCCSc1nnc(NC(=O)COc2ccc(Cl)cc2Cl)s1	none
Cc1c(C(=O)NCc2cccnc2)oc2ccc3c(c12)C(=O)CC1(CCCC1)O3	TEAD-YAP block 39.9
CN1CCc2[nH]c3ccccc3c2C1	none
c1ccc2[nH]c(CNc3nc(Nc4ccncc4)nc4c3ncn4-c3ccsc3)nc2c1	TEAD-YAP block 85
N[C@H](Cc1ccc(F)c(F)c1)c1nc2ccc(-c3cn[nH]c3)cc2c(=O)[nH]1	TEAD-YAP block 76.2
Cc1cccc(C)c1-n1c(SCc2ccccc2F)nc2c(sc(=S)n2CCc2ccccc2)c1=O	none
Nc1nc(NCc2cccc(C(F)(F)F)c2)cc(N2CCN(c3ccccn3)CC2)n1	none
Cc1ccc(-c2cn3nc(C)c(C)nc3n2)cc1	TEAD-YAP block 46.1
COc1ccc(CC(=O)N2CCC3(CC2)OCc2cccc(OC)c2O3)cc1OC	TEAD-YAP block 65
COc1ccc(F)c(CN2CCC(n3nccc3NC(=O)C3CCCC3)CC2)c1	none
Cc1ccc(-c2noc(-c3ccccc3Cl)n2)cc1	none
COc1cccc(/C=C(/C#N)c2nc(C3CC3)cs2)c1	FBW7 act 3.5
c1ccc(CN2CCC(Nc3nc(NC4CC4)c4ncn(-c5ccsc5)c4n3)CC2)cc1	TEAD-YAP block 36.0
COc1cc(/C=C(/NC(=O)c2ccccc2)C(=O)NCCCO)c([N+](=O)[O-])cc1OC	none
COc1ccccc1C(=O)Nc1ccc2nc(SCC(=O)NCc3ccccc3)sc2c1	TEAD-YAP block 52
Cc1cccc(N2C(=O)CC(Nc3ccc(F)cc3)C2=O)c1 (stereo unspecified)	none
Fc1ccc(Nc2nc3nonc3nc2Nc2ccccc2F)cc1	TEAD-YAP block 83
COc1ccc(Cl)cc1C(=O)n1cccn1	none
COc1cccc(C2=NN3C(C2)c2cccc(OC)c2OC3c2cccc(OC)c2)c1 (stereo unspecified)	TEAD-YAP block 38
COc1ccc(C(=O)Nc2nc3ccc4sc(C)nc4c3s2)c(OC)c1	TEAD-YAP block 48.5
Cc1ccccc1NS(=O)(=O)c1ccc(N2CCCC2=O)cc1	TEAD-YAP block 47.5
COc1cccc(C2=NN3C(C2)c2cccc(OC)c2OC32CCCCC2)c1 (stereo unspecified)	TEAD-YAP block 36
c1cncc(CNc2nc(Nc3ccc(N4CCOCC4)cc3)nc3c2ncn3C2CCCCC2)c1	none
Cc1ccc(C)c(N2CCN(S(=O)(=O)c3ccc(F)c(C(=O)Nc4ccc(Cl)cc4F)c3)CC2)c1	none
COc1cccc(NC(=O)c2ccc(CNc3c(N4CCCC4)c(=O)c3=O)cc2)c1	none
c1ccc(CN2CCC(=NNc3nc4ccccc4[nH]3)CC2)cc1	none
C[C@@H](c1ccccc1)n1c(=O)[nH]c2ncc(-c3ccc(C(=O)N4CCOCC4)cc3)nc21	FBW7 act 2.0
Cc1cn2cc(C(=O)NCCc3ccccn3)nc2s1	none
O=c1[nH]c(N2CCCCC2)nc2c1CCN(CC1CCC=CO1)C2 (stereo unspecified)	none
COc1cc(/C=N/Nc2ncnc(N)c2[N+](=O)[O-])ccc1O	TEAD-YAP block 34
COc1cc2nc(Nc3ccccc3)nc(Nc3ccccc3)c2cc1OC	none
CCC(=O)Nc1sc(C(=O)NC2CCCCC2)c(C)c1C(=O)OC	TEAD-YAP block 36.6
FC(F)(F)c1nn2cc(-c3ccccc3)nc2s1	none
Cc1ccc(S(=O)(=O)NC(C)C(=O)Nc2ccc(C(F)(F)F)cc2)cc1 (stereo unspecified)	none
COCCCNC(=O)Nc1nnc(N(C)Cc2ccccc2)s1	none
CCOC(=O)c1c(C)oc2ccc(N(C(=O)c3ccc([N+](=O)[O-])cc3)S(=O)(=O)c3ccccc3)cc12	none
Brc1cccc(C2Nc3cccc4cccc(c34)N2)c1	none
O=[N+]([O-])c1nn(-c2ccc(Cl)cc2)n(O)c1=Nc1ccccc1F	TEAD-YAP block 38
COc1ccc(-c2noc(CSc3nnc(C)n3-c3ccccc3)n2)cc1OC	none
CN1CC[C@@H](Oc2cc(C(=O)Nc3ccc4[nH]ncc4c3)ccn2)C1	TEAD-YAP block 52.3
O=C(NCc1ccccc1Cl)c1nnc(-c2ccncc2)o1	none

Screening results as filed in PubChem.
